The structures appear in SMILES notation. Where a name gives a salt, the structure may show the parent alone. Values without a mark were called inactive.

For the test, the system named is WPMY1-GM130-SQSTM1. Put plainly: phenotypically active (imaging signature differs from DMSO and reproducible) at any of 0.3-9 uM (binary (1 = active, 0 = inactive)); higher = active. The note with it: treatment time: 24 h. An outline of the steps: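 Fifteen gene-edited A549, HepG2 and WPMY1 reporter lines (BFP segmentation plus GFP and RFP/FusionRed markers) were treated at 0.3, 1, 3 or 9 µM for 24 h, four wells each, then imaged live. Live-cell features per well were normalised to DMSO control wells. Deviation required ≥3 of 4 wells beyond the 95th percentile of DMSO Euclidean distances, and reproducibility required median replicate Pearson correlation above the 95th percentile of non-replicates. Phenotypic activity needed both criteria.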
With `O=C(CCCCCCC(=O)Nc1ccc([C@H]2O[C@@H](CSc3nc(-c4ccccc4)c(-c4ccccc4)o3)C[C@@H](c3ccc(CO)cc3)O2)cc1)NO` [Tubacin], the phenotypically active is 1 (active).

Take `CC1CNCCN1S(=O)(=O)c1cccc2cnccc12` (centres undefined) [H-7 dihydrochloride]: the phenotypically active was 1 (active). For the molecule `COc1cc(OC)c2c(=O)[nH]c(-c3cc(C)c(OCCO)c(C)c3)nc2c1` [apabetalone], the phenotypically active is 0. The result for `CC1(CN2CCC(n3c(=O)[nH]c4ccccc43)CC2)OCc2ccccc2-n2cccc21` (centres undefined) reads 1 (active). Regarding `N#Cc1ccc2ncnc(NCCc3ccccc3)c2c1` [Senexin A], the phenotypically active was 0. Take `Nc1ccc(N=Nc2ccccc2)c(N)n1` [phenazopyridine]: the phenotypically active is 1 (active). For `O=C(CCCCCCC(=O)NO)NO`, the phenotypically active was 0. For `CC(C)(C)c1ccc(C(O)CCCN2CCC(C(O)(c3ccccc3)c3ccccc3)CC2)cc1` (centres undefined) [terfenadine] the value was 1 (active). The result for `COc1ccccc1C(=O)Nc1cc2c(cc1N1CCCC1)n(C)c(=O)n2C` reads 1 (active); that for `CCC(=O)N1CCOc2c(cc(-c3ccc(OC)c(OC)c3)cc2OC[C@H]2CCCN(C)C2)C1`, 0.

With `CCc1nc(-c2cccc(C)c2)c(-c2ccnc(NC(=O)c3ccccc3)c2)s1`, the phenotypically active is 0. The result for `Cc1ccc(S(=O)(=O)n2c(N)nc3ccccc32)cc1` reads 0.

For the molecule `Cc1ccc(NC(=O)c2cccc(C(C)(C)C#N)c2)cc1Nc1ccc2ncn(C)c(=O)c2c1`, the phenotypically active is 1 (active). The result for `Cn1cc(-c2cnc3ccc4ccc(CS(=O)(=O)NCc5ccccn5)cc4c(=O)c3c2)cn1` reads 0; that for `O=C1c2c(O)cccc2Cc2cccc(O)c21` [anthralin], 1 (active). The result for `COc1cc2c(cc1OC)-c1c/c(=N/c3c(C)cc(C)cc3C)n(C)c(=O)n1CC2` [Trequinsin hydrochloride] reads 1 (active); that for `O=C(Nc1ccncc1)c1cc([N+](=O)[O-])ccc1Cl`, 1 (active); that for `Nc1ncnc2c1c(-c1ccc(Oc3ccccc3)cc1)nn2C1CCCC1`, 0. For `O=C(Nc1ccc(CN2CCOCC2)cc1)c1ccc(-c2cccc(Cl)c2)o1` the value was 0; for `O=C(/C=C/c1ccc2ccccc2n1)c1ccncc1`, 1 (active); for `CNCC[C@H](Oc1cccc2ccccc12)c1cccs1` [duloxetine], 0. In the case of `CNC(=O)c1cc(Oc2ccc(NC(=O)Nc3ccc(Cl)c(C(F)(F)F)c3)c(F)c2)ccn1` [regorafenib], the phenotypically active is 0. As for `NC(=O)[C@@H](CCC(F)(F)F)N(Cc1ccc(-c2ncon2)cc1F)S(=O)(=O)c1ccc(Cl)cc1` [avagacestat], the phenotypically active is 0. The result for `CCC(C)(C)C(=O)O[C@H]1C[C@@H](C)C=C2C=C[C@H](C)[C@H](CC[C@@H]3C[C@@H](O)CC(=O)O3)[C@H]21` [Simvastatin] reads 1 (active); that for `Nc1cc(N)c(N)cc1N` [FAK Inhibitor 14], 1 (active). With `Cc1ccc(S(=O)(=O)c2ccc([N+](=O)[O-])o2)cc1`, the phenotypically active is 1 (active). Regarding `Fc1ccccc1Nc1nc2nonc2nc1Nc1ccccc1F`, the phenotypically active was 0. For the molecule `Cc1ccc(O)c([C@H](CCN(C(C)C)C(C)C)c2ccccc2)c1` [Tolterodine L-tartrate], the phenotypically active was 1 (active). For the molecule `O=c1cc(-c2ccccc2)oc2cc(O)cc(O)c12` [Chrysin], the phenotypically active is 0. As to `COc1cc2nccc(Oc3ccc(NC(=O)C4(C(=O)Nc5ccc(F)cc5)CC4)cc3)c2cc1OC`, the phenotypically active was 0. The result for `CC(C)c1nc(CN(C)C(=O)N[C@H](C(=O)N[C@@H](Cc2ccccc2)C[C@H](O)[C@H](Cc2ccccc2)NC(=O)OCc2cncs2)C(C)C)cs1` [ritonavir] reads 0; that for `CC[C@H](CO)Nc1nc(Nc2cccc(-c3ccccn3)c2)c2ncn(C(C)C)c2n1` [(R)-DRF053 dihydrochloride], 0; that for `CN1c2ccc([N+](=O)[O-])cc2N=C(c2ccc(C(=O)O)cc2)c2cc3c(cc21)C(C)(C)CCC3(C)C`, 0. The result for `COc1ccc(CCc2nc3cc(-c4c(C)noc4C)ccc3n2C[C@H](C)N2CCOCC2)cc1Cl` reads 1 (active); that for `CCOC(=O)c1c2c3c(cccc3[nH]c1=O)C(=O)c1ccccc1-2`, 0. The result for `CCN1/C(=C/C(C)=O)Sc2ccc(O)cc21` reads 0; that for `CC(C)(C)n1nc(-c2ccc(Cl)cc2)c2c(N)ncnc21`, 0; that for `O=S(=O)(c1cccc2cnccc12)N1CCNCC1`, 1 (active). With `CC(C)c1c(C(=O)Nc2ccccc2)c(-c2ccccc2)c(-c2ccc(F)cc2)n1CC[C@@H](O)C[C@@H](O)CC(=O)O` [atorvastatin], the phenotypically active is 1 (active).

These data come from the supplement of paper PMC7411054.
